Measured values published in PubChem BioAssay (NCATS).
Inconclusive results are not listed. A call without a number means that no potency is given here. Activity calls are given as the source filed them. Unless noted, the call rests on the fitted dose curve; in most records, active means well fitted curve in the direction sought with a large enough effect; inconclusive means small, poorly fitted or top-dose-only effect, or another doubt; inactive means no such curve, though single readings can be large; an effect the other way counts as inactive or inconclusive.

Key:
[1] = molecular target: Chromobox protein homolog 1 (Homo sapiens) (UniProt P83916); assay: qHTS Validation Assay for Inhibitors of HP1-beta Chromodomain Interactions with Methylated Histone Tails (AID 488953);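 further: loss of AlphaScreen luminescence from HP1-beta binding biotinylated H3K9me3 peptide; series mostly up to about 110 µM; nearly all actives have a fitted effect of over 50% in size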
Procedure, shortened: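 AlphaScreen proximity readout: streptavidin donor and Ni-chelate acceptor beads, 10 ug/mL final, 30 min dark, RT. Complex of 50 nM HP1-beta and 50 nM b-H3(1-18)K9me3 formed 30 min, then compound-treated 30 min; PBS pH 7.4/0.01% Tween-20.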

[2] = molecular target: Transient receptor potential cation channel subfamily V member 1 (Homo sapiens) (UniProt Q8NER1); assay: HTS Assay for Compounds that Act as Enhancers of the Vanilloid Receptor 1 (AID 488979)
Procedure, shortened: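 Calcium influx kinetics via Fluo-8 (480/520 nm) in TRPV1-expressing cells, 2000/well cultured overnight at 35.5C. Compound-alone read 3 min (agonist phase), followed by EC20 capsaicin challenge for 2 min (enhancer phase).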

[3] = molecular target: Thyrotropin receptor (Homo sapiens) (UniProt P16473); assay: qHTS Assay for Antagonists of the Thyroid Stimulating Hormone Receptor (AID 488980); further: series mostly up to about 58 µM
Procedure, shortened: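 Cells expressing human TSHR (HEK293) are dispensed in HBSS/HEPES containing 70 uM RO 20-1724, compound is added, then TSH at EC80 (4 nM final). Antibody in lysis buffer follows, 30 minutes at room temperature before HTRF detection.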

[4] = molecular target: D(1A) dopamine receptor (Homo sapiens) (UniProt P21728); assay: HTS Assay for Allosteric Agonists of the Human D1 Dopamine Receptor: Primary Screen for Agonists (AID 488981)
Procedure, shortened: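 Calcium flux in an inducible, force-coupled HEK293 Trex D1 line (overnight at 30 C): agonist mode is the 180 s kinetic read after compound; potentiator mode is the following 180 s read after dopamine at EC20.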

[5] = molecular target: D(1A) dopamine receptor (Homo sapiens) (UniProt P21728); assay: HTS Assay for Allosteric Agonists of the Human D1 Dopamine Receptor: Primary Screen for Antagonists (AID 488983);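 further: calcium flux response to an EC80 dopamine challenge measured with no-wash dye; nearly all actives have a fitted effect of over 65% in size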
Procedure, shortened: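 Calcium flux readout, no-wash dye, inducible HEK293 T-REx D1 line (force-coupled). Compound added after 10 s baseline, 180 s kinetic read; then dopamine at EC80, further 180 s read.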

[6] = Validation screen for small molecules that induce genotoxicity in human embryonic kidney (HEK293T) cells expressing luciferase-tagged ELG1 (AID 493106)
Procedure, shortened: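 qHTS format; 2,000 HEK293T ELG1-luc cells/well; 23 nL compound via pin tool; 16 hr, 37 °C/5% CO2; ONE-Glo, 30 min RT; luminescence read.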

[7] = molecular target: ATPase family AAA domain-containing protein 5 (Homo sapiens) (UniProt Q96QE3); assay: Validation screen for small molecules that inhibit ELG1-dependent DNA repair in human embryonic kidney (HEK293T) cells expressing luciferase-tagged ELG1 (AID 493107); further: nearly all actives have a fitted effect of over 70% in size; further: potency means the concentration at half of the fitted maximal effect
Procedure, shortened: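 ELG1-luciferase HEK293T reporter; 5-fluorouridine + compound/DMSO, 16 hr, 37 °C, 5% CO2; ONE-Glo 30 min RT; luminescence read, qHTS format.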

[8] = molecular target: Thyrotropin-releasing hormone receptor (Homo sapiens) (UniProt P34981); assay: qHTS for Small Molecule Agonists and Allosteric Enhancers of Human TRH Receptor: Validation Screen for Agonists (AID 493127;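 active means calcium activation more than 3 SD above the typical response in the agonist read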;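 further: intracellular calcium rise by fluo-8 fluorescence before TRH EC20 addition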); settings: TRH receptor agonist cell assay; at 2 µM; stronger effect = higher value
Procedure, shortened: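 Read-out: intracellular calcium release measured kinetically by FDSS (fluo-8, ex 480/em 530 nm), 1 reading/s after a 10-cycle baseline. TRHR cells, 2000/well, cultured 18 h at 33.5C, dye-loaded at room temp. Compound-evoked positive calcium signal flags agonists.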

[9] = qHTS for Inhibitors of Cell Surface uPA Generation: Validation Assay (AID 493164);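 further: RAW 264.7 macrophage cells exposed to compound for 18 h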
Procedure, shortened: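 Compounds are titrated over seven points (2.45 nM–38.3 uM final) onto pre-plated RAW 264.7 cells and incubated for 18 h. Retained intracellular ATP, measured with ATP-Lite, indicates blocked lethal factor entry.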

[10] = molecular target: Galactokinase (Homo sapiens) (UniProt P51570); assay: qHTS Validation Assay for Inhibitors of Human Galactokinase (GALK) (AID 493189)
Procedure, shortened: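 Compounds were pin-transferred into ATP buffer, then GALK-galactose mix was added (final 5 nM enzyme, 100 uM galactose, 35 uM ATP). After 1 h at room temperature, remaining ATP was measured luminescently.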

[11] = Validation screen for small molecules that induce DNA re-replication in SW480 colon adenocarcinoma cells (AID 504364)
Procedure, shortened: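 Read-out: total Hoechst intensity of nuclei by fluorescence scanning imager; hits raise the fraction of nuclei with elevated DNA content. Cells received compound for 48 hr at 37 C before a 40 min stain.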

[12] = molecular target: Peptidyl-prolyl cis-trans isomerase NIMA-interacting 1 (Homo sapiens) (UniProt Q13526); assay: qHTS Validation Assay to Find Inhibitors of Pin1 (AID 504536; active means well fitted inhibition curve with a large enough effect in the polarisation, with a control signal flat, not every such curve was filed as active; the % refers to the polarisation)
Procedure, shortened: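 Fluorescence polarization competition: compounds (titration) displace HiFluor-488-labeled Pin1-1b peptide from Pin1 (0.3 uM final) in pH 7.5 HEPES buffer with DTT, 10 min at room temperature; %Activity normalized to no-enzyme wells, curves fitted.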

[13] = molecular target: Phosphoglycerate kinase, glycosomal (Trypanosoma brucei brucei) (UniProt P07378); assay: qHTS Validation Assay to Find Inhibitors of Phosphoglycerate Kinase (AID 504547)
Procedure, shortened: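 Luminescence end-point (Kinase-Glo Plus, 10 min) after a 60 min room-temperature coupled reaction. GAPDH at 100nM final supplies 1,3-BPG to PGK. Buffer: 100mM TEA pH 7.6, 5mM MgCl2, 0.01% Tween-20. Wells lacking PGK served as controls.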

[14] = molecular target: phosphoglycerate mutase (Leishmania major) (UniProt Q4Q090); assay: qHTS Validation Assay to Find Inhibitors of Phosphoglycerate Mutase (AID 504548);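 further: end-point luminescence from Kinase-GloPlus after the PGAM reaction; series mostly up to about 58 µM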
Procedure, shortened: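 L. major PGAM (1.25nM final) was added to substrate buffer and pinned compound, incubated 45 minutes at room temperature, then Kinase-GloPlus added; luminescence read after 10 minutes. Buffer: 100 mM TEA pH 7.6, 5 mM MgCl2, 0.01% Tween-20.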

[15] = Inducers of the Endoplasmic Reticulum Stress Response (ERSR) in human glioma: Validation (AID 504836)
Procedure, shortened: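 ERSR induction read as luciferase luminescence (Bright-Glo, 10 min at room temperature) in stably transfected human U87-MG glioma cells exposed to compounds for 16 h, using GRP78 as sensor.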

[16] = molecular target: Ubiquitin carboxyl-terminal hydrolase 1 (Homo sapiens) (UniProt O94782); assay: Inhibitors of USP1/UAF1: Pilot qHTS (AID 504865);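 further: rhodamine fluorescence freed from ubiquitin-rhodamine substrate followed over time; top concentration of the series differs between compounds; nearly all actives have a fitted effect of over 35% in size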
Procedure, shortened: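 Kinetic fluorescence assay: 1nM USP1/UAF1, 15 min compound preincubation, then 150nM Ub-Rho; 480/540 nm.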

[17] = qHTS for Inhibitors of ATXN expression: Validation of Cytotoxic Assay (AID 588349); further: potency means the concentration at half of the fitted maximal effect
Procedure, shortened: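 Cytotoxicity counter-screen: HEK293 cells exposed to compound titrations, 72 hr, 37 degrees C. Read-out is intracellular ATP (CellTiter Glo luminescence) as a viability measure.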

[18] = Nrf2 qHTS screen for inhibitors: Validation (AID 493153; active means well fitted inhibition curve with a large enough effect in the main read-out, with a control signal flat, not every such curve was filed as active); settings: Potency: luciferase luminescence; viability change: measured here: cytotoxicity max response
Procedure, shortened: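 Concentration-response test in A549 ARE_Fluc reporter cells (5% FBS OPTI-MEM), compound exposure 18-24 h at 37°C, 5% CO2. Cell viability measured first by CellTiter-Fluor fluorescence; ARE-driven luciferase luminescence then measured as Nrf2 activity.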

[19] = molecular target: DNA dC->dU-editing enzyme APOBEC-3G (Homo sapiens) (UniProt Q9HC16); assay: qHTS for inhibitors of Vif-A3G interactions: Validation (AID 588379)
Procedure, shortened: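 Yellow fluorescence (Ex 488, Em 500-530) of Vif-coexpressing HeLa A3G-eYFP cells, scanned by Acumen cytometer, reports blocked A3G degradation. Cells plated at 700/well overnight at 37 deg C before compound addition, then a further overnight compound incubation at 37 deg C.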

Chain of Thyrotropin-releasing hormone receptor (Homo sapiens) (P34981 whole entry, looked up): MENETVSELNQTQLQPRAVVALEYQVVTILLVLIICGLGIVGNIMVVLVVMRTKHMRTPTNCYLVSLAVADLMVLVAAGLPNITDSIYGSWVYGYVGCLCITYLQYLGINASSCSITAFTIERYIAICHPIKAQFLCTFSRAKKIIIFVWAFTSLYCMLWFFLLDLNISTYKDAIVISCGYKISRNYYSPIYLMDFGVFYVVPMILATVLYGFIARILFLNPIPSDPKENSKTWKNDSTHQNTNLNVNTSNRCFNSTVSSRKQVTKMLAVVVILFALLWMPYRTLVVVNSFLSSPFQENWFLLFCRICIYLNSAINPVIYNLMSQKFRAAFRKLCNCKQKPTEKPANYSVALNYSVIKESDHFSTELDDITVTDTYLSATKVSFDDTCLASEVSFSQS
Chain of Phosphoglycerate kinase, glycosomal (Trypanosoma brucei brucei) (P07378 whole entry, looked up): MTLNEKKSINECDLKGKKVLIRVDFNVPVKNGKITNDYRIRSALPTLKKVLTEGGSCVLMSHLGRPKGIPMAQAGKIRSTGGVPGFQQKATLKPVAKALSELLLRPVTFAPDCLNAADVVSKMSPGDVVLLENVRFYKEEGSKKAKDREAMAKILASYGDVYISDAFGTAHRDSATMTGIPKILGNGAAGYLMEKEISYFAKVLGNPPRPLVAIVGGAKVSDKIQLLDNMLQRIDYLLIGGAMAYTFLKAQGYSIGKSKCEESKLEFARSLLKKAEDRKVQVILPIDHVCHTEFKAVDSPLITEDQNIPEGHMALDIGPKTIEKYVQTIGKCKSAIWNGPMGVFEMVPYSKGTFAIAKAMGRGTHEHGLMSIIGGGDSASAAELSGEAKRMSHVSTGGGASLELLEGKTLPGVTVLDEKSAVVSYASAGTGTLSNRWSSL
Chain of Peptidyl-prolyl cis-trans isomerase NIMA-interacting 1 (Homo sapiens) (Q13526 whole entry, looked up): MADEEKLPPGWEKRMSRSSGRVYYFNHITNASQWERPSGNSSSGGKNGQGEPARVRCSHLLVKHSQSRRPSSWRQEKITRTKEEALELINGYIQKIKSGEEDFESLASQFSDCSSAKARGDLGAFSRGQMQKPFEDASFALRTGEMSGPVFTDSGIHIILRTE
Chain of Transient receptor potential cation channel subfamily V member 1 (Homo sapiens) (Q8NER1 whole entry, looked up): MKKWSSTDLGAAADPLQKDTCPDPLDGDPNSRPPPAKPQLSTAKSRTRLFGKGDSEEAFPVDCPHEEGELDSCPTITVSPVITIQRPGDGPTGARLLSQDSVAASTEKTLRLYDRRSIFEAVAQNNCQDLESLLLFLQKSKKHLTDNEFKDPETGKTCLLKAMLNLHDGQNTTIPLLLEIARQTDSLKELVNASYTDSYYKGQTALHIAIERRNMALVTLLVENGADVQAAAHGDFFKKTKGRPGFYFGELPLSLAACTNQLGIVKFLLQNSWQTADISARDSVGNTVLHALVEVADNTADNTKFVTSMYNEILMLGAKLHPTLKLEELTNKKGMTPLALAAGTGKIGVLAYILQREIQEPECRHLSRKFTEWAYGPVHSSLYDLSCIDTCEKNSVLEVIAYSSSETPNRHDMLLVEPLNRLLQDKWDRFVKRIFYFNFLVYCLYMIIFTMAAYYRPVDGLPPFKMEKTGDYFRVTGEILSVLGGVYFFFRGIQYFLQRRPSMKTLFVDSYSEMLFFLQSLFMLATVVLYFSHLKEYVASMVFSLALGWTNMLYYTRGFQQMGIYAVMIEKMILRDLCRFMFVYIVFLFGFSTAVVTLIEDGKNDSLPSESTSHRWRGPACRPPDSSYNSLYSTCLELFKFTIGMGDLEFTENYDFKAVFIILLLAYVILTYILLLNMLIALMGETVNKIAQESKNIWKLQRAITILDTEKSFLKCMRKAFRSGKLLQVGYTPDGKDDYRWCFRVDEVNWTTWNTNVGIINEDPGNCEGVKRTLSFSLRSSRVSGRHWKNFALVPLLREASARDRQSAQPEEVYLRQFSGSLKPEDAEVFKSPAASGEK
Chain of Ubiquitin carboxyl-terminal hydrolase 1 (Homo sapiens) (O94782 whole entry, looked up): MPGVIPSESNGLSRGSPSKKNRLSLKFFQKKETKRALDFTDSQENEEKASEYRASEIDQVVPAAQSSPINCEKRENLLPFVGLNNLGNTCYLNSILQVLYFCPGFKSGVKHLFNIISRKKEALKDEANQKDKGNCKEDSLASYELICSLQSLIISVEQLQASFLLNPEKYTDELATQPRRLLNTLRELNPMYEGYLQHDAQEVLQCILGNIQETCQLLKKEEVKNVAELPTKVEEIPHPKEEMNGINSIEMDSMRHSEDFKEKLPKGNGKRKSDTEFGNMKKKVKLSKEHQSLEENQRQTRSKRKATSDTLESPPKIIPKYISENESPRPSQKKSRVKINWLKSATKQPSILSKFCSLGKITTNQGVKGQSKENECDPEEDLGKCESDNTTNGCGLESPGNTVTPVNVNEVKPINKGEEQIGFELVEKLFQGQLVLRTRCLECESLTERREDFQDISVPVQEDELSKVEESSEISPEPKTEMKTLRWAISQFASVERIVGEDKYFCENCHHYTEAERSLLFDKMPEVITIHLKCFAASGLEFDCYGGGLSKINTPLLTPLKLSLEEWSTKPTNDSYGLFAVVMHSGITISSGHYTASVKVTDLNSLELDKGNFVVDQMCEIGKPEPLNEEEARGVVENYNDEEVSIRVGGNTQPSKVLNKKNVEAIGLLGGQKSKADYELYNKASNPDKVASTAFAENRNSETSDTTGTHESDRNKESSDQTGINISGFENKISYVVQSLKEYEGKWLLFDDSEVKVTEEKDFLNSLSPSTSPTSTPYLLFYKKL
Chain of ATPase family AAA domain-containing protein 5 (Homo sapiens) (Q96QE3 whole entry, looked up, the tested form may be a part): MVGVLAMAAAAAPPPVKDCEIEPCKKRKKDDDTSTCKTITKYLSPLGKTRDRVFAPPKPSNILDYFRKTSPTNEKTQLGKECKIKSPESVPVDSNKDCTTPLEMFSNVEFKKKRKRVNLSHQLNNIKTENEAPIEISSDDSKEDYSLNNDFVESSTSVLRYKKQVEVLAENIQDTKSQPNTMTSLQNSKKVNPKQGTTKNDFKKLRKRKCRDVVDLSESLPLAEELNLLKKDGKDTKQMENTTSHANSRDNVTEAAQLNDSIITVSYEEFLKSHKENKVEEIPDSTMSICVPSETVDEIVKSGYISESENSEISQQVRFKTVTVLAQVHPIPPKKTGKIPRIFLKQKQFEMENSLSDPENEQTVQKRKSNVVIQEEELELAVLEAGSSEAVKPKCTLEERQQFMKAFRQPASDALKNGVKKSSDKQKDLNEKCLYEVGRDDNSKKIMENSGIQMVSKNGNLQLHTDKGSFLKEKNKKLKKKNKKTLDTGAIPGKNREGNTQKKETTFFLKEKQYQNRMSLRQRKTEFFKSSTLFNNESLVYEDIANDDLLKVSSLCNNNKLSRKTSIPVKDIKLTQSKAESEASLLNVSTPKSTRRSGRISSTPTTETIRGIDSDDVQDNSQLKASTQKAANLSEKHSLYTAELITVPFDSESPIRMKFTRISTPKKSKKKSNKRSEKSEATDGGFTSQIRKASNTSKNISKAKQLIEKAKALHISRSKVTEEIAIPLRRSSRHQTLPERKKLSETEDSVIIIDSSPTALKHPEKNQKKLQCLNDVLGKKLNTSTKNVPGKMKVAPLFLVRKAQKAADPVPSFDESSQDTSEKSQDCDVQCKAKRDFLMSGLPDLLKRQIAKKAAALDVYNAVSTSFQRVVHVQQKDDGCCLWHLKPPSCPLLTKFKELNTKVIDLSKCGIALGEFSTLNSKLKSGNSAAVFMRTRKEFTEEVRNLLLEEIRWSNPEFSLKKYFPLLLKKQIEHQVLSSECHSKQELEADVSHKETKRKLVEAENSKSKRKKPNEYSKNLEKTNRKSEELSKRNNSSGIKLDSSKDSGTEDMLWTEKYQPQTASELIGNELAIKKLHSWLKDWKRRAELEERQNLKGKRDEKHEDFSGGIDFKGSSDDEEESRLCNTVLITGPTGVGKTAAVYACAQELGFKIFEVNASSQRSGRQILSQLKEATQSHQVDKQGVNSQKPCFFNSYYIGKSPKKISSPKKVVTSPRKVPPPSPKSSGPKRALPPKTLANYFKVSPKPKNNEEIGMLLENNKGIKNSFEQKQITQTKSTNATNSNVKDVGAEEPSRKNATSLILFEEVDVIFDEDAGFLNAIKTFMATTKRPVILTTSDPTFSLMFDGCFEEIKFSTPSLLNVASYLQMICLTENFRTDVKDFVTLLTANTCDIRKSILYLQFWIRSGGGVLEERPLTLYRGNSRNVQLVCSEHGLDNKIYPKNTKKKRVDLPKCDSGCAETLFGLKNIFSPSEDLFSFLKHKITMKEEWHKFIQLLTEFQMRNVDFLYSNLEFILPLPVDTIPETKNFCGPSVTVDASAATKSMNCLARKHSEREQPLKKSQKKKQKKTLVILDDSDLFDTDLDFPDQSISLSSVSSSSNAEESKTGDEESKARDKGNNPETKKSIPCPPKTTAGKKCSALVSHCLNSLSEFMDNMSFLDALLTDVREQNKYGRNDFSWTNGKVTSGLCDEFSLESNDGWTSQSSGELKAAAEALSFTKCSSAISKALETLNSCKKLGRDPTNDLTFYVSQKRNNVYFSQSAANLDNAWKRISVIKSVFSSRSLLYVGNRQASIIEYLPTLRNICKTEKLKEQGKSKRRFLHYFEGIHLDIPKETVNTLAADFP
Chain of Galactokinase (Homo sapiens) (P51570 whole entry, looked up): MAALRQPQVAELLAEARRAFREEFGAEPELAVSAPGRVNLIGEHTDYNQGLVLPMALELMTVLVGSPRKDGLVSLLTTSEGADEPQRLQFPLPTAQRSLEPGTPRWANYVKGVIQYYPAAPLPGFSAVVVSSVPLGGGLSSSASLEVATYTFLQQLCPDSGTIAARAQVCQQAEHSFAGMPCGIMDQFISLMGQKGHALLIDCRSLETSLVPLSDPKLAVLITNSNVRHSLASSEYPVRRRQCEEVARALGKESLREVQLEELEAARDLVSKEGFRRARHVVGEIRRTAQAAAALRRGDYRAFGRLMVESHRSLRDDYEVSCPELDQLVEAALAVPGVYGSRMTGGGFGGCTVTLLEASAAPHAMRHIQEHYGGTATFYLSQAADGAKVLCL
Chain of Chromobox protein homolog 1 (Homo sapiens) (P83916 whole entry, looked up): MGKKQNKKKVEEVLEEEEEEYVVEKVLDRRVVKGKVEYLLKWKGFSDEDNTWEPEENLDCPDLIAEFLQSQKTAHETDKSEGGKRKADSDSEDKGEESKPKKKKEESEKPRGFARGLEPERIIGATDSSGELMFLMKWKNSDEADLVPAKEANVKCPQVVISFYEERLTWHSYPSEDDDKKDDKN

Cc1ncc(CNC(=O)N(CCCl)N=O)c(N)n1
Potency [1]: inactive | outcome [2]: inactive | outcome [3]: inactive | Potency [4]: inactive | Potency [5]: inactive | Potency [6]: inactive | Potency [7]: inactive | activation [8]: 1.5% (inactive) | outcome [9]: inactive | outcome [10]: inactive | Potency [11]: inactive | Potency [12]: inactive | Potency [13]: inactive | outcome [14]: inactive | outcome [15]: inactive | Potency [16]: inactive | Potency [17]: inactive

C[C@@H]1O[C@@H](O[C@H]2C[C@@H](O)[C@]3(CO)[C@H]4[C@H](O)C[C@]5(C)[C@@H](C6=CC(=O)OC6)CC[C@]5(O)[C@@H]4CC[C@]3(O)C2)[C@H](O)[C@H](O)[C@H]1O
Potency [1]: inactive | Potency [4]: inactive | Potency [5]: inactive | Potency [6]: inactive | Potency [7]: 0.092 µM (active) | outcome [9]: inactive | Potency [11]: inactive | Potency [12]: inactive | Potency [13]: inactive | outcome [14]: inactive | outcome [15]: inactive | Potency [16]: inactive

N#CC(C#N)=Cc1ccc(O)c(O)c1
outcome [2]: inactive | outcome [3]: inactive | Potency [4]: inactive | Potency [5]: inactive | Potency [6]: inactive | Potency [7]: inactive | activation [8]: 1.19% (inactive) | Potency [18]: inactive | viability change [18]: -7.57% | outcome [9]: inactive | outcome [10]: inactive | Potency [11]: inactive | Potency [12]: inactive | Potency [13]: inactive | outcome [14]: inactive | outcome [15]: inactive | Potency [16]: inactive | Potency [17]: inactive | outcome [19]: inactive

c1ccc2c(c1)OCC(C1=NCCN1)O2 (stereo unspecified)
Potency [1]: inactive | outcome [2]: inactive | outcome [3]: inactive | Potency [4]: inactive | Potency [5]: inactive | Potency [6]: inactive | Potency [7]: 14.6 µM (active) | activation [8]: 1.38% (inactive) | outcome [9]: inactive | outcome [10]: inactive | Potency [11]: inactive | Potency [12]: inactive | Potency [13]: inactive | outcome [14]: inactive | outcome [15]: inactive | Potency [16]: inactive | Potency [17]: 22.4 µM (active)

Cc1cccc(C)c1NC1=NCCCS1
Potency [1]: inactive | outcome [2]: inactive | outcome [3]: inactive | Potency [4]: inactive | Potency [5]: inactive | Potency [6]: inactive | Potency [7]: inactive | activation [8]: 0.688% (inactive) | Potency [18]: inactive | viability change [18]: -1.16% | outcome [9]: inactive | outcome [10]: inactive | Potency [11]: inactive | Potency [12]: inactive | Potency [13]: inactive | outcome [14]: inactive | outcome [15]: inactive | Potency [16]: inactive | Potency [17]: inactive

CC(C)C(=O)Nc1ccc([N+](=O)[O-])c(C(F)(F)F)c1
Potency [1]: inactive | Potency [6]: inactive | outcome [15]: inactive

Nc1ccncc1
outcome [2]: inactive | outcome [3]: inactive | Potency [4]: inactive | Potency [5]: inactive | Potency [6]: inactive | Potency [7]: inactive | activation [8]: 1.19% (inactive) | Potency [18]: inactive | viability change [18]: -2.07% | outcome [9]: inactive | outcome [10]: inactive | Potency [11]: inactive | Potency [12]: inactive | Potency [13]: inactive | outcome [14]: inactive | outcome [15]: inactive | Potency [16]: inactive | Potency [17]: inactive | outcome [19]: inactive
